Data taken from PubChem BioAssay AID1224862 (National Center for Advancing Translational Sciences (NCATS), 2016).
Inconclusive results are not listed. Entries that show only a call come without a potency. Activity calls are given as the source filed them. The call rests on the fitted dose curve; in most records, active means well fitted cell-killing curve with a large enough effect; inconclusive means small, poorly fitted or top-dose-only effect, or effect the other way; inactive means flat fitted curve, though single readings scatter.

Assay: Compound cytotoxicity measured by an ATP content assay as a counter-screen for lead compounds in human astrocytoma cell line (SNB-19)
Conditions: SNB-19 astrocytoma viability, ATP luminescence; series mostly up to 46.1 µM
Summary of the method: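 SNB-19 cells, 250 per well, were treated with compounds for 6, 24 or 72 h after overnight seeding. The ATP detection reagent was added 1:1 and luminescence read after 10 min at room temperature, with the signal converted to percent inhibition of viability.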

SMILES	Potency
O=C(O)c1cccc(-c2noc(-c3ccccc3F)n2)c1	5.48 µM (active)
O=C1c2ccccc2C(=O)c2c(NCCc3ccc(O)cc3)ccc(NCCc3ccc(O)cc3)c21	inactive
Oc1cc(O)cc(/C=C/c2ccc(O)c(O)c2)c1	24.5 µM (active)
CC=CC[C@@H](C)C(=O)[C@H]1C(=O)N[C@@H](C(C)C)C(=O)N(C)CC(=O)N(C)[C@@H](CC(C)C)C(=O)N[C@@H](C(C)C)C(=O)N(C)[C@@H](CC(C)C)C(=O)N[C@@H](C)C(=O)N[C@H](C)C(=O)N(C)[C@@H](CC(C)C)C(=O)N(C)[C@@H](CC(C)C)C(=O)N(C)[C@@H](C(C)C)C(=O)N1C	inactive
O=C1C[C@@H](c2ccc(O)cc2)Oc2cc(O)cc(O)c21	inactive
CC(=O)OC(C)OC(=O)C(C)c1ccc(-c2ccccc2)c(F)c1 (stereo not given)	inactive
CN(C)c1ccc2cc(C(=O)N[C@@H](CCCN=C(N)CCl)C(=O)NCc3ccccc3)ccc2c1	inactive
Cc1c(NC(=O)c2ccc(C(C)(C)C)cc2)cccc1-c1cn(C)c(=O)c(Nc2ccc(C(=O)N3CCOCC3)cc2)n1	inactive
CC(C(=O)O)c1ccc(-c2ccccc2)c(F)c1 (stereo not given)	inactive
Nc1ncnc2c1ncn2[C@@H]1O[C@@H](CO)[C@H](O)[C@H]1O	inactive
CC(C(=O)O)c1ccc(C(=O)c2cccs2)cc1 (stereo not given)	inactive
CC(C)c1ccc2oc3nc(N)c(C(=O)O)cc3c(=O)c2c1	1.55 µM (active)
CC(=NNC(=S)N1CCC1)c1ccccn1	inactive
CCCC(=O)OC[C@@H](OC(=O)CCC)[C@@H](OC(=O)CCC)[C@H](Cn1c2nc(=O)[nH]c(=O)c-2nc2cc(C)c(C)cc21)OC(=O)CCC	inactive
CC(C(=O)O)c1ccc(C(=O)c2ccccc2)s1 (stereo not given)	inactive
Cc1oncc1C(=O)Nc1ccc(C(F)(F)F)cc1	inactive
Cc1[nH]c(C=C2C(=O)Nc3ccccc32)c(C)c1CCC(=O)O	inactive
CCCCCCCC/C=C/C(=O)O	inactive

SMILES	Potency
O=C1C(Cl)=C(NCCN2CCOCC2)C(=O)c2ncccc21	6.15 µM (active)
c1ccc(CCNc2nc(-c3ccccc3)cs2)cc1	inactive
CNC1[C@H](O)C(O[C@@H]2C(O)C(O[C@H]3O[C@H]([C@@H](C)NC)CC[C@H]3N)[C@@H](N)C[C@H]2N)OC[C@]1(C)O (stereo not given in full)	inactive
NC1CCC(Nc2nc(Nc3ccc(C(=O)N4CCCCC4)cc3)c3ncn(-c4cccc(F)c4)c3n2)CC1 (stereo not given)	inactive
CC(C)(C)OC(=O)CN(Cc1ccc(Cl)cc1)Cc1ccc([N+](=O)[O-])s1	inactive
O=C(Nc1cc2cc[nH]c2cn1)c1ccccc1	0.388 µM (active)
CCCCCNC(=O)N1CCC(CN(Cc2ccc(Cl)cc2)Cc2ccc([N+](=O)[O-])s2)C1 (stereo not given)	inactive
[O-][n+]1ccccc1SSc1cccc[n+]1[O-]	0.708 µM (active)
CC[C@@]1(O)C[C@H](O[C@H]2C[C@H](N(C)C)[C@H](O[C@H]3C[C@H](O)[C@H](O[C@H]4CCC(=O)[C@H](C)O4)[C@H](C)O3)[C@H](C)O2)c2c(cc3c(c2O)C(=O)c2c(O)cccc2C3=O)[C@@H]1C(=O)OC	inactive
Cc1cccc(/C=C/c2ccccc2)n1	inactive
O=C1NC(=O)C(=Cc2ccc(-c3ccc(F)cc3)o2)S1	inactive
O=C(O)Cc1ccc(-c2ccccc2)cc1	inactive
COc1ccc(CC2=NN3C([C@@H](CCc4ccccc4)[C@@H](C)O)=NC(C)C3C(=O)N2)cc1OC (stereo not given in full)	inactive
CCOC1OC(=O)C[C@H]1NC(=O)[C@@H]1CCCN1C(=O)[C@@H](NC(=O)c1ccc(N)c(Cl)c1)C(C)(C)C (stereo not given in full)	inactive
Cc1nc(N)sc1-c1ccnc(Nc2ccc(N3CCOCC3)cc2)n1	inactive
CC(=O)Oc1ccccc1C(=O)Nc1ncc([N+](=O)[O-])s1	inactive
CCN1CCC(n2cc(CNc3cc(Cl)c4ncc(C#N)c(Nc5ccc(F)c(Cl)c5)c4c3)nn2)CC1	inactive
